Laboratory results as given in ChEMBL document CHEMBL4513216, “Probing the Open Global Health Chemical Diversity Library for Multistage-Active Starting Points for Next-Generation Antimalarials” (ACS Infect Dis, 2020).
About 8,600 (12%) of roughly 69,000 compounds showed an effect of 50% or more. The sample as a whole holds a higher share of strong results than the screen did.

Test system: Plasmodium berghei
Experiment: Screen against P. berghei liver stage (PbLuc), transformed with Luciferase, at 10uM
Format: functional, HepG2
Conditions: tested at 10 uM

SMILES | INHIBITION
CCC1CCCN(C(=O)Cc2csc(-c3ncccn3)n2)C1 (configuration not stated) | 14.7%
O=C(c1ccco1)N1CC[C@@H]2O[C@H](COCC3CCOCC3)CC[C@@H]21 | -4.99%
c1snnc1CN1C[C@H]2CCC[C@@H](CN3CCOCC3)[C@H]2C1 | -41.8%
O=C(O)c1cc(-c2ccncc2)cc(S(=O)(=O)N2CCCCCC2)c1 | -8%
Cc1ccccc1-c1noc(CN2CCC(N3CCNC3=O)CC2)n1 | 88.2%
Cc1occc1-c1nc(NC2CCCC2)ncc1-c1ccccn1 | 62.9%
O=C(CO[C@@H]1CC[C@H]2[C@H]1OCCN2c1ncccn1)N1CCCC1 | 24.6%
Cc1nc(C(=O)N(CC2CCCO2)c2ccncc2)cs1 (configuration not stated) | 45.5%
CN1CCCC[C@@H]2[C@H]1[C@@H](c1ccccc1)CCN2C(=O)c1cccnc1 | 47.2%
Cc1cc(C(=O)N[C@H]2Cc3ccccc3[C@@H]2N)c(=O)[nH]c1C | 21.5%
CN(Cc1cccc(-n2cccn2)c1)c1cc(N2CCCC2)nc(N)n1 | 93.9%
Cc1noc(C)c1CNCC1COCc2c(-c3ccsc3)nnn2C1 (configuration not stated) | -57.1%
CC(C)CNC(=O)c1ccc2c(=O)n(-c3ccccc3)cnc2c1 | 60.9%
COc1ccc(Oc2nccc3occc23)cc1CN1CCCC1 | -4.23%
O=C(NCC1(O)CCSC1)c1ccoc1 (configuration not stated) | 86.7%
Cc1ncc(CN2CCN(c3ccc4nncn4n3)C(C)C2)s1 (configuration not stated) | 8.64%
CN1Cc2ccccc2N(CC(O)C(F)(F)F)CCC1=O (configuration not stated) | 18.4%
N#Cc1ccc(OCCNCCn2cccn2)cc1 | 27.6%
O=C1CCC2(CCCN(Cc3ccccc3F)C2)N1CC1CC1 (configuration not stated) | -19.6%
Cn1cc(N2CC[C@@H]3CN(Cc4ccncc4)C[C@H]3C2=O)cn1 | 58.4%
O=C(CSc1nnc[nH]1)NCc1cccs1 | -95.7%
CC(=O)N1CCO[C@@H]2CN(C(=O)c3ccccc3)CC[C@@H]2C1 | 12.1%
Cc1ncc(CC(=O)N2CCC(N3C[C@@H](C)O[C@@H](C)C3)CC2)c(=O)[nH]1 | 37.4%
CCn1nc(NC(=O)Cn2ccc(C(C)=O)n2)c2ccccc21 | 7.38%
CC(Cn1cccn1)NCc1cnc(N2CCCC2)nc1 (configuration not stated) | 53.2%
CC(C)Nc1ncnc2c1CCN(C(=O)Cc1ccccn1)CC2 | 8.69%

SMILES | INHIBITION
CCC(=O)N1CCc2nc(N3CCOCC3)nc(N(C)C)c2CC1 | 45.2%
O=C(Nc1ccc(OC2CCCC2)cc1)C1CCCN1c1nccs1 (configuration not stated) | 2.625%
CN(Cc1c[nH]nc1-c1ccc(F)cc1F)Cc1nccn1C | 52.2%
c1coc(CN2CCCn3c(nnc3Cn3cccc3)C2)c1 | 45.4%
CN(C)C(=O)c1cc2ncc(C(=O)NC3CC3)cc2n1C | 2.59%
CN(C)C(=O)COC[C@]12COC[C@H]1CN(CCc1ccccc1)C2 | 24.3%
COCCN(C)C[C@@H]1CN(c2cc(C)nc3ccccc23)C[C@@H]1CO | -34.8%
Nc1nc(N2CCCCC2)ncc1C(=O)NCc1ccc(F)c(Cl)c1 | 26.4%
CC(C)NC(=O)N1CC(=O)c2sc(NC3CCCCC3)nc2C1 | -16.7%
CCOc1ccc(C(=O)Nc2ccn(CC)n2)cc1 | -125%
CC(=O)N1CCN(C(=O)c2sc(-c3ccccc3F)nc2C)CC1 | -10.8%
Cc1cc(Cl)ccc1-n1ncc(C(=O)NCC2COC(C)(C)O2)c1N (configuration not stated) | -15.2%
NC(=O)c1ccc(OCCCN2C[C@H](C3CC3)[C@@H](N)C2)cc1 | -13.4%
Cc1sc(C(=O)O)cc1S(=O)(=O)Nc1c(F)cccc1-n1cccn1 | -28.8%
C1CC(c2noc(C3CC3)n2)N(Cc2nc(C3CC3)no2)C1 (configuration not stated) | 2.3%
CC(Cc1cccc(Cl)c1)NC(=O)Nc1cnn(CC(N)=O)c1 (configuration not stated) | -11.4%
Cc1ccsc1CNC(=O)NC(C)c1ccc2c(c1)CCC(=O)N2 (configuration not stated) | -121%
Cc1cccc(COC[C@@]23CCC[C@@H]2CN(S(=O)(=O)N(C)C)C3)n1 | 52.6%
Cn1nccc1-c1nc2c(cc1C(=O)O)CCN(CC1CC1)CC2 | -10.3%
CC(C)N(C)Cc1cnc2n1CCN(C(=O)Cc1ccsc1)C2 | -13%
N#Cc1ccc(N2CC3(CCN(c4nccs4)C3)C2)nc1 | 37.9%
CCN1Cc2ccccc2CC2(CCN(CC3CCC3)CC2)C1=O | 36.5%
CC(=O)N(CCc1nc(-c2cc(C(N)=O)co2)cs1)C(C)C | -49.3%
O=C(C[S+]([O-])Cc1c(F)cccc1Cl)N1CCc2sccc2C1 (configuration not stated) | -10.9%
CCC(CC)C(=O)NCC1(NC(C)c2ccccc2)CCOCC1 (configuration not stated) | 59.3%
c1ccc(-c2nc(CN3CCCC3Cn3cccn3)no2)cc1 (configuration not stated) | 44.3%
